The target of one assay is Albumin (Bos taurus) (UniProt P02769). In words: compounds binding labelled BSA control protein – biochemical, small-molecule microarray, Alexa647 label, 635/667 nm fluorescence, artefact control for SMM control protein annotation, profiling panel (AID 1118).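 Note: score merges 667 nm emission intensity and signal-to-noise per printed compound spot.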 The settings on record: BSA-A647 binding, fluorescence 635 nm, higher = more signal.
Assay [1] in a line: probe aXIP binding to arrayed compounds – biochemical, NeuroSMM set, 635/667 nm fluorescence, primary screen (AID 1119).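 Note: probe is the protein aXip251-270 applied at 1 µg/mL to compound-printed slides; binding of probe to printed compounds measured as 667 nm fluorescence plus signal to noise.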 The settings on record: small-molecule microarray, higher = more signal, called active from +8 up or from −8 down.
The nature of assay [2]: probe aNOTCH3 binding on compound microarray – biochemical, small-molecule microarray, 635/667 nm fluorescence, primary screen (AID 1120).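 Note: probe is a biotin-tagged antibody raised against NOTCH3 rather than NOTCH3 protein; score merges spot fluorescence near 667 nm with spot signal to noise.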 The settings on record: higher = more signal.
Assay [3] can be described thus: probe aNOTCH2 binding on compound microarray – biochemical, small-molecule microarray, 635/667 nm fluorescence, primary screen (AID 1121).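 Note: score merges feature fluorescence read at 667 nm with its signal to noise.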 The note with it: higher = more signal.
The target of assay [4] is Carbonic anhydrase 2 (Homo sapiens) (UniProt P00918). In words: compounds binding carbonic anhydrase 2 – biochemical, small-molecule microarray, Alexa647-labelled CAII, profiling panel (AID 1122). The settings on record: CAII-A647 binding fluorescence, higher = more signal.
Assay [5] can be described thus: COS7 lysate on small-molecule microarray, probe aHis, 635 nm (AID 1123).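 Note: z-score combines 667nm fluorescence intensity with signal-to-noise per printed compound spot.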 The note with it: COS7 cell lysate, fluorescence, higher = more signal.
The nature of assay [6]: probe aLAP1 signal on lysate-treated microarray – cell lysate, small-molecule microarray, COS7 lysate, primary screen (AID 1124).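 Note: lysate comes from COS7 cells expressing LAP1 and is applied at 0.3 µg/mL; score merges spot fluorescence near 667 nm with signal-to-noise over triplicate slides.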 The settings on record: probe aLAP1, fluorescence, higher = more signal.
In the next assay the test system is Sam68 (KHDRBS1). The experiment in a line: compounds binding KHDRBS1 protein – biochemical, small-molecule microarray, 635 nm fluorescence, primary screen (AID 1125).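 Note: score merges 667 nm channel intensity with signal to noise over triplicate slides.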 The settings on record: higher = more signal.
Assay [7] deals with Chordin-like protein 2 (CHRDL2). The experiment in a line: compounds binding chordin-like 2 – biochemical, small-molecule microarray, 635 nm fluorescence, primary screen (AID 1126).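 Note: printed compound slides probed with Chrdl2 protein at 4 µg/mL for 1 h at 4 C; score merges 667 nm emission intensity with signal to noise over three replicate slides.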 The note with it: fluorescence 635 nm, higher = more signal.
In assay [8] the target is Concanavalin-A (Canavalia ensiformis) (UniProt P02866). The experiment in a line: compounds binding concanavalin A lectin – biochemical, small-molecule microarray, Alexa647 label, 635 nm, artefact control for SMM control protein annotation, primary screen (AID 1127).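 Note: z combines 667 nm emission intensity with signal-to-noise across three replicate slides.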 The note with it: ConA-A647 binding fluorescence, higher = more signal.

Activity calls are given as the source filed them.

Chain of Albumin (Bos taurus) (P02769 whole entry, looked up): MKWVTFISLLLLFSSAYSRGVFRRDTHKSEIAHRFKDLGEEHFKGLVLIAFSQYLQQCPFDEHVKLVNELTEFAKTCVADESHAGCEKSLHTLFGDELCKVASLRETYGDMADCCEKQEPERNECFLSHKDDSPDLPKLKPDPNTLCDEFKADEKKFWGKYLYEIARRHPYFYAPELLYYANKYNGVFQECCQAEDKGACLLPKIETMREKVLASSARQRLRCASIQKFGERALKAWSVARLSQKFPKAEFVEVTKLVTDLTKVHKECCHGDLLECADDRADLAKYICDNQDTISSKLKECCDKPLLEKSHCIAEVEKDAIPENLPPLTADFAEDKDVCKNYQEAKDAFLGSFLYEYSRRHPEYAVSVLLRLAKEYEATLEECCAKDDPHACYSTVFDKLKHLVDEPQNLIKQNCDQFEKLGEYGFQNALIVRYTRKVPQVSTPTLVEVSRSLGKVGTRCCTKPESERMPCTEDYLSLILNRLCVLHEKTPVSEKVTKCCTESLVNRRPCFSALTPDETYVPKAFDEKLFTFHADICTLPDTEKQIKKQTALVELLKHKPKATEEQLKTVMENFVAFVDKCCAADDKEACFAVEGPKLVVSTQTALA
Chain of Concanavalin-A (Canavalia ensiformis) (P02866 whole entry, looked up): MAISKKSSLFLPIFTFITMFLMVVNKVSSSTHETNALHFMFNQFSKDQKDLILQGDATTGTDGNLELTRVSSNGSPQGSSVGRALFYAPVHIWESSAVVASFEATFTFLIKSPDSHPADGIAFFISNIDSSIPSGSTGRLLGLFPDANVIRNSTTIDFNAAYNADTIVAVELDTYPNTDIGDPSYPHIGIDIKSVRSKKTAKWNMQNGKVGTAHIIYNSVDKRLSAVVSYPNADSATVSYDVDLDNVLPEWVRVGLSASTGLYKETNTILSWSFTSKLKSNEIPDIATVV

In the case of `O=C(Cc1ccccc1)[C@H]1C2C=CCCC(c3ccccc3)=C2CN1Cc1ccccc1` (stereo not given in full), the composite z-score with Albumin (Bos taurus) was -0.567; in assay [2], -0.166; in assay [3], -0.179; in [4], -0.302; in [5], -0.328; in assay [6], 0.0448. The composite z-score with Sam68 (KHDRBS1) is -0.299; in assay [7], 0.23; in assay [8], -0.22. Also, the composite Z-score in assay [1] is -0.041 (inactive).
As for `CC(C)NC(=O)[C@@]1(c2ccc([N+](=O)[O-])cc2)CC(=O)N(C2CCCCC2)[C@@H]1c1ccc(CO)cc1`, the composite z-score is 0.807 with Albumin (Bos taurus); 0.325 in assay [2]; -0.245 in [3]; 0.729 in [4]; 2.17 in assay [5]; 0.94 in assay [6]. For the same molecule, the values for the composite z-score (with Sam68 (KHDRBS1); in assay [7]; in assay [8]) were 1.26, -0.0413 and 1.02, respectively. Besides, in [1], the composite Z-score is -0.107 (inactive).
Take `COC(=O)[C@@]1(Cc2ccc(OC)cc2)[C@H]2c3cc(C(=O)N4CCCC4)n(CCc4c[nH]c5ccc(OC)cc45)c3C[C@H]2CN1C(=O)c1ccccc1`: the composite z-score with Albumin (Bos taurus) is 0.93; in assay [2], 0.319; in [3], 0.387; in [4] it was 0.711; in assay [5], 2.81; in assay [6], 0.8. For the same molecule, the composite z-score in the assay with Sam68 (KHDRBS1) was 1.11; in [7], -1.04; in assay [8] it was 0.852. Further, the composite Z-score in [1] is -0.453 (inactive).
On to `CC(C)C[C@@H]1NC(=O)[C@@H]2C[C@H](C(=O)NCCCCCCN)[C@H](c3cccc(OCCO)c3)N2C1=O`, for which the composite z-score in the assay with Albumin (Bos taurus) is 0.586; in assay [2], 0.16; in [3], -0.0859; in [4], 0.659; in [5], 2.22; in assay [6], 0.636. The results for the composite z-score (with Sam68 (KHDRBS1); in assay [7]; in [8]) were 1.31, 0.668 and 1.03, respectively. Besides, in [1], the composite Z-score is 0.799 (inactive).
For the molecule `COC(=O)[C@@H]1N=C(c2ccc(OCCCO)cc2)O[C@@H]1c1ccccc1`, the composite z-score is 0.258 in the assay with Albumin (Bos taurus); -0.206 in assay [2]; -0.104 in assay [3]; 0.7 in assay [4]; 0.387 in assay [5]; -0.342 in assay [6]. Besides, the results for the composite z-score (in the assay on Sam68 (KHDRBS1); in assay [7]; in assay [8]) were -0.826, -1.89 and -0.324, respectively. The composite Z-score in [1] was 0.536 (inactive).
As to `Oc1ccc2cc[n+](Cc3cc4c(cc3Br)OCO4)cc2c1`, the composite z-score with Albumin (Bos taurus) was -1.19; in [2] it was -0.333; in [3], -0.108; in assay [4] it was 0.908; in [5], -0.129; in [6] it was -0.127. The composite z-score was -0.538 with Sam68 (KHDRBS1), -0.496 in [7] and -0.985 in [8]. Also, the composite Z-score in [1] was -0.399 (inactive).
As for `[N-]=[N+]=Nc1ccccc1C[C@]1(C(=O)N2CCOCC2)COC(c2ccc(OCCCO)cc2)=N1`, the composite z-score with Albumin (Bos taurus) was 0.808; in assay [2], 0.373; in [3] it was -0.118; in assay [4], 0.763; in assay [5] it was 2.21; in assay [6] it was -0.181. The composite z-score in the assay with Sam68 (KHDRBS1) is 1.29; in [7], -0.646; in assay [8], 0.99. Moreover, the composite Z-score in assay [1] was 0.04 (inactive).
As to `COC(=O)[C@@]1(Cc2ccc(OC)cc2)[C@H]2c3cc(C(=O)N(C)C)n(Cc4ccc(C)o4)c3C[C@H]2CN1C(=O)c1ccccc1`, the composite z-score turned out to be 0.814 with Albumin (Bos taurus); 0.517 in assay [2]; 0.204 in assay [3]; 0.806 in assay [4]; 2.99 in assay [5]; 0.463 in [6]. Further, the composite z-score was 0.933 in the assay with Sam68 (KHDRBS1), -0.905 in [7] and 0.842 in assay [8]. The composite Z-score in assay [1] was 1.24 (inactive).
On to `CC[C@@H]1O[Si](C(C)C)(C(C)C)c2c1cc(-c1cc(C)c(OC)c(C)c1)nc2-c1ccc(Oc2ccccc2)cc1`, for which the composite z-score with Albumin (Bos taurus) is -0.145; in assay [2], -0.0967; in assay [3] it was -0.141; in assay [4] it was -0.272; in [5], 0.133; in assay [6], -0.006. Besides, the values for the composite z-score (in the assay with Sam68 (KHDRBS1); in [7]; in [8]) were -0.807, -0.77 and -0.0734, respectively. The composite Z-score in assay [1] is -0.837 (inactive).
Take `C[C@@H]1NC(=O)[C@@H](Cc2ccccc2)NC(=O)[C@@]23C(=O)N[C@@H](Cc4ccccc4)C2[C@H](C)[C@@]2(C)O[C@H]2C3/C=C/C/C=C\CNC1=O` (stereo not given in full): the composite z-score with Albumin (Bos taurus) was 0.324; in assay [2], -0.277; in [3] it was -0.125; in assay [4], 0.493; in assay [5], 1.05; in assay [6], 0.074. In addition, the composite z-score is 0.126 in the assay with Sam68 (KHDRBS1), -0.153 in assay [7] and -0.447 in [8]. Moreover, the composite Z-score in [1] is -0.888 (inactive).

Values taken from PubChem BioAssay.
